System: Vero E6 infected with SARS-CoV-2
Test: inhibition of SARS-CoV-2 cytopathic effect; higher = more antiviral protection, active = above 15
Settings: 8.33 nM; 48 h

Row | Compound | inhibition of SARS-CoV-2 cytopathic effect
1 | CS(=O)(=O)c1ccc(C2=C(c3ccccc3)C(=O)OC2)cc1 [rofecoxib] | -0.86% (inactive)
2 | CC(C)(C)c1ccc(C(O)CCCN2CCC(C(O)(c3ccccc3)c3ccccc3)CC2)cc1 (stereo not drawn) [terfenadine] | -2.95% (inactive)
3 | CCOC(=O)[C@H](C)C[C@@H](Cc1ccc(-c2ccccc2)cc1)NC(=O)CCC(=O)O [sacubitril] | -0.1% (inactive)
4 | CC(C)N(CCC(=O)c1ccc2ccccc2c1)Cc1ccccc1 | -1.41% (inactive)
5 | O=C(O)CCCO | 2.68% (inactive)
6 | C[C@]12Cc3c[nH]nc3C[C@@H]1CC[C@@H]1[C@@H]2CC[C@@]2(C)[C@H]1CC[C@]2(C)O [stanozolol] | -5.17% (inactive)
7 | O=C(Nc1ccccc1)OCC(CN1CCCCC1)OC(=O)Nc1ccccc1 (stereo not drawn) [diperodon] | -0.37% (inactive)
8 | Cc1c2oc3c(C)ccc(C(=O)N[C@@H]4C(=O)N[C@H](C(C)C)C(=O)N5CCC[C@H]5C(=O)N(C)CC(=O)N(C)[C@@H](C(C)C)C(=O)O[C@@H]4C)c3nc-2c(C(=O)N[C@@H]2C(=O)N[C@H](C(C)C)C(=O)N3CCC[C@H]3C(=O)N(C)CC(=O)N(C)[C@@H](C(C)C)C(=O)O[C@@H]2C)c(N)c1=O [dactinomycin] | 3.96% (inactive)
9 | COc1nc(N)nc2c1ncn2[C@@H]1O[C@H](CO)[C@@H](O)[C@@H]1O [nelarabine] | -1.48% (inactive)
10 | CC1=C(/C=C/C(C)=C/C=C/C(C)=C/C=O)C(C)(C)CCC1 [retinaldehyde] | 1.56% (inactive)
11 | Nc1ccc(S(=O)(=O)NC(=O)c2ccccc2)cc1 [sulfabenzamide] | -0.25% (inactive)
12 | c1coc(-c2nnc3sc(C4CCCCC4)nn23)c1 [cardionogen-1] | -0.13% (inactive)
13 | Cc1ccc(C[N+](C)(C)C)o1 [5-methylfurmethiodide] | -0.75% (inactive)

Same assay, conditions: 100 nM; 48 h

Row | Compound | inhibition of SARS-CoV-2 cytopathic effect
14 | O=C(Nc1cccnc1)c1cc(-c2ccnc(F)c2)ccc1OCc1ccccc1 | 4.16% (inactive)
15 | COc1ccccc1C(=O)Nc1cccc(NC(=O)c2cccc(C)c2)c1 | 2.82% (inactive)
16 | CCC1(CC)C(=O)C=CNC1=O [pyrithyldione] | -3.23% (inactive)
17 | c1ccc(CCCCN2CCC(c3ccccc3)CC2)cc1 | 2.71% (inactive)
18 | O=c1oc2ccccc2c(O)c1Cc1c(O)c2ccccc2oc1=O [dicoumarol] | -0.82% (inactive)
19 | CC(C)NCC(O)COc1cccc2[nH]c3ccccc3c12 (stereo not drawn) [carazolol] | -1.61% (inactive)
20 | CCN(c1ccccc1)c1cc(=NC)n(C)c(C)n1 | -5.42% (inactive)
21 | CC(C)(O)[C@@H]1[C@H]2OC(=O)[C@@H]1[C@]1(O)C[C@H]3O[C@]34C(=O)O[C@H]2[C@]14C [picrotin] | 1.26% (inactive)
22 | COc1ccc(-c2ccc3c(N4CCOCC4)nc(N4C[C@@H](C)O[C@@H](C)C4)nc3n2)cc1CO | 2.09% (inactive)
23 | O=c1[nH]cnc2c1ncn2[C@H]1CC[C@@H](CO)O1 [didanosine] | 2.16% (inactive)
24 | CC(C)(C)CC(C)(C)c1ccc(O)c(Cc2ccc(Cl)cc2Cl)c1 [clofoctol] | 2.41% (inactive)
25 | O=C(CNC(=O)c1cccc(C(F)(F)F)c1)N[C@@H]1CCN(Cc2ccc(Cl)cc2)C1 [teijin-compound-1] | 0.66% (inactive)
26 | O=C1c2cc(Cl)ccc2OC2CCON12 (stereo not drawn) [seclazone] | 1.79% (inactive)
27 | Nc1ncnc2c1ncn2[C@H]1CC[C@@H](CO)O1 [dideoxyadenosine] | 2.1% (inactive)
28 | Cc1cc(NC(=O)C2=C(O)c3ccccc3S(=O)(=O)N2C)no1 [isoxicam] | -4.12% (inactive)
29 | CCCCCCOc1nsnc1C1=CCCN(C)C1 [xanomeline] | -1.23% (inactive)
30 | COc1cc2c(cc1O)CC[C@@H]1[C@@H]2CC[C@]2(C)[C@@H](O)CC[C@@H]12 [2-methoxyestradiol] | -1.13% (inactive)
31 | Nc1ncnc2c1c(-c1cnc3[nH]ccc3c1)nn2C1CCCC1 | 0.41% (inactive)
32 | O=C(O)c1cn(C2CC2)c2cc(N3CCNCC3)c(F)cc2c1=O [ciprofloxacin] | 0.61% (inactive)
33 | FCc1ccc(OCCOc2ccc(Cl)cc2Cl)c(Cl)n1 | 2.11% (inactive)

Row | Compound | inhibition of SARS-CoV-2 cytopathic effect
34 | CC/C=C(\C(=O)N[C@@H]1C(=O)N2C(C(=O)OCOC(=O)C(C)(C)C)=C(COC(N)=O)CS[C@H]12)c1csc(N)n1 [cefcapene-pivoxil] | -0.76% (inactive)
35 | Nc1nc(=O)c2sc(=O)n([C@@H]3O[C@H](CO)[C@@H](O)[C@H]3O)c2[nH]1 | -0.66% (inactive)
36 | COC(=O)/C=C/C(=O)OCCN1C(=O)CCC1=O [diroximel-fumarate] | -3.4% (inactive)
37 | O=C(O)c1cc2ccccc2s1 | -0.94% (inactive)
38 | CC(C)Oc1ccc(-c2nn([C@@H](C)c3oc4ccc(F)cc4c(=O)c3-c3cccc(F)c3)c3ncnc(N)c23)cc1F | 0.14% (inactive)
39 | CC(C)CNc1ccnc(NCc2csc(-c3ccccc3)n2)n1 | 0.03% (inactive)
40 | CCCCCCCC/C=C\CCCCCCCC(=O)N[C@@H](CO)Cc1ccc(O)cc1 | 1.38% (inactive)
41 | CS(=O)(=O)c1ccc(C2=C(c3ccccc3)C(=O)OC2)cc1 [rofecoxib] | -0.87% (inactive)
42 | CC(C)(C)c1ccc(C(O)CCCN2CCC(C(O)(c3ccccc3)c3ccccc3)CC2)cc1 (stereo not drawn) [terfenadine] | -0.52% (inactive)
43 | CCOC(=O)[C@H](C)C[C@@H](Cc1ccc(-c2ccccc2)cc1)NC(=O)CCC(=O)O [sacubitril] | -1.3% (inactive)
44 | CC(C)N(CCC(=O)c1ccc2ccccc2c1)Cc1ccccc1 | 1.13% (inactive)
45 | O=C(O)CCCO | 2.71% (inactive)
46 | C[C@]12Cc3c[nH]nc3C[C@@H]1CC[C@@H]1[C@@H]2CC[C@@]2(C)[C@H]1CC[C@]2(C)O [stanozolol] | -4.66% (inactive)
47 | O=C(Nc1ccccc1)OCC(CN1CCCCC1)OC(=O)Nc1ccccc1 (stereo not drawn) [diperodon] | 0.05% (inactive)
48 | Cc1c2oc3c(C)ccc(C(=O)N[C@@H]4C(=O)N[C@H](C(C)C)C(=O)N5CCC[C@H]5C(=O)N(C)CC(=O)N(C)[C@@H](C(C)C)C(=O)O[C@@H]4C)c3nc-2c(C(=O)N[C@@H]2C(=O)N[C@H](C(C)C)C(=O)N3CCC[C@H]3C(=O)N(C)CC(=O)N(C)[C@@H](C(C)C)C(=O)O[C@@H]2C)c(N)c1=O [dactinomycin] | -3.53% (inactive)
49 | COc1nc(N)nc2c1ncn2[C@@H]1O[C@H](CO)[C@@H](O)[C@@H]1O [nelarabine] | -0.71% (inactive)
50 | CC1=C(/C=C/C(C)=C/C=C/C(C)=C/C=O)C(C)(C)CCC1 [retinaldehyde] | 3.22% (inactive)
51 | Nc1ccc(S(=O)(=O)NC(=O)c2ccccc2)cc1 [sulfabenzamide] | -1.3% (inactive)
52 | c1coc(-c2nnc3sc(C4CCCCC4)nn23)c1 [cardionogen-1] | 0.69% (inactive)
53 | Cc1ccc(C[N+](C)(C)C)o1 [5-methylfurmethiodide] | -0.64% (inactive)
